Laboratory results: PubChem BioAssay AID1159580 (chemical genetic matrix, 2015)
Where “and” joins values, the source holds several entries; their conditions need not be identical. Equal entries are not always repeated. The campaign covered roughly 5,500 compounds. About 2,000 (36%) were called active. Not shown: some 18% with an inconclusive outcome. No stated cut-off is given here; in the data, active means normalized growth mostly below about 0.91 (no sharp cut-off); inconclusive means no clear call, values can overlap the other calls; inactive means mostly above about 0.92. The list shows a part of the results.

Assay: chemical genetic growth profiling, strain panel (AID 1159580);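 further: tested at 20 µM; growth read once vehicle control cultures reached saturation at 30 °C; 1 = growth at the plate median or of vehicle wells; lower values mean less growth of the strain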
Conditions: S. cerevisiae deletion strains, growth OD

Measured: normalized growth

CC(=O)Oc1cc(OC(C)=O)c2c(c1)O[C@H](c1ccc(OC(C)=O)c(OC(C)=O)c1)[C@@H](OC(C)=O)C2
inactive: locus YAL013W, strain DEP1, hits give low values 1 | locus YAL021C, strain ccr4, hits give low values 1 | locus YAL026C, strain drs2, hits give low values 0.995 | locus YAL030W, strain snc1, hits give low values 1 | locus YBL061C, strain skt5, hits give low values 1 | locus YBR009C, strain hhf1, hits give low values 1.02 | locus YBR021W, strain FUR4, hits give low values 0.975 | locus YBR023C, strain chs3, hits give low values 1 | locus YBR171W, strain sec66, hits give low values 1 | locus YBR229C, strain ROT2, hits give low values 0.992 | locus YBR231C, strain swc5, hits give low values 0.99 | locus YBR279W, strain paf1, hits give low values 1 | locus YCL011C, strain gbp2, hits give low values 1 | locus YCL016C, strain dcc1, hits give low values 1 | locus YCL029C, strain bik1, hits give low values 0.965 | locus YCL061C, strain MRC1, hits give low values 0.994 | locus YCL069W, strain vba3, hits give low values 1 | locus YCR088W, strain abp1, hits give low values 1 | locus YDL005C, strain med2, hits give low values 1 | locus YDL035C, strain GPR1, hits give low values 0.995 | locus YDL040C, strain nat1, hits give low values 1 | locus YDL074C, strain BRE1, hits give low values 0.99 | locus YDL101C, strain DUN1, hits give low values 0.994 | locus YDL134C, strain PPH21, hits give low values 1.04 | locus YDL185W, strain tfp1, hits give low values 0.972 | locus YDL192W, strain arf1, hits give low values 0.98 | locus YDR001C, strain nth1, hits give low values 1 | locus YDR069C, strain doa4, hits give low values 0.994 | locus YDR101C, strain arx1, hits give low values 0.961 | locus YDR137W, strain rgp1, hits give low values 1.02 | locus YDR159W, strain sac3, hits give low values 0.999 | locus YDR162C, strain NBP2, hits give low values 0.997 | locus YDR195W, strain ref2 0.966 | locus YDR297W, strain sur2, hits give low values 1.01 | locus YDR318W, strain mcm21, hits give low values 1.01 | locus YDR334W, strain swr1, hits give low values 1 | locus YDR335W, strain msn5, hits give low values 0.997 | locus YDR388W, hits give low values 0.978 | locus YDR392W, strain spt3, hits give low values 0.927 | locus YDR502C, strain sam2, hits give low values 0.984 | locus YEL003W, strain gim4, hits give low values 1 | locus YEL037C, strain rad23, hits give low values 1 | locus YEL061C, strain CIN8 (second series), hits give low values 0.998 | locus YEL061C, strain CIN8, hits give low values 1 | locus YER015W, strain faa2, hits give low values 0.995 | locus YER016W, strain bim1, hits give low values 0.999 | locus YER110C, hits give low values 0.97 | locus YER111C, strain swi4, hits give low values 1 | locus YER155C, strain BEM2 (second series), hits give low values 1 | locus YER155C, strain BEM2, hits give low values 1 | locus YER167W, strain BCK2, hits give low values 1 | locus YFR010W, strain ubp6, hits give low values 1 | locus YGL078C, strain dbp3, hits give low values 0.979 | locus YGL086W, strain mad1, hits give low values 0.955 | locus YGL167C, strain pmr1, hits give low values 1 | locus YGL173C, strain kem1, hits give low values 1.01 | locus YGL227W, strain vid30, hits give low values 0.993 | locus YGL240W, strain doc1, hits give low values 1 | locus YGL248W, strain PDE1, hits give low values 0.993 | locus YGL253W, strain hxk2, hits give low values 0.997 | locus YGR078C, strain PAC10, hits give low values 0.991 | locus YGR135W, strain pre9, hits give low values 0.992 | locus YGR229C, strain SMI1, hits give low values 0.992 | locus YGR252W, strain gcn5, hits give low values 1.1 | locus YHR013C, strain ard1, hits give low values 0.967 | locus YHR027C, strain rpn1, hits give low values 1 | locus YHR030C, strain SLT2, hits give low values 0.998 and 0.994 | locus YHR079C, strain IRE1 (second series), hits give low values 0.98 | locus YHR079C, strain IRE1, hits give low values 0.98 | locus YHR094C, strain hxt1, hits give low values 0.985 | locus YHR129C, strain ARP1, hits give low values 1 | locus YHR142W, strain chs7, hits give low values 1.02 | locus YHR200W, strain rpn10, hits give low values 0.982 | locus YIL066C, strain RNR3, hits give low values 0.978 | locus YIL073C, strain SPO22, hits give low values 1.01 | locus YIL125W, strain kgd1, hits give low values 0.975 | locus YIR030C, strain dcg1, hits give low values 0.982 | locus YJL092W, strain hpr5, hits give low values 0.997 | locus YJL095W, strain BCK1 (second series), hits give low values 1 | locus YJL095W, strain BCK1, hits give low values 1.02 and 0.979 | locus YJL115W, strain asf1, hits give low values 0.99 | locus YJL129C, strain trk1, hits give low values 0.995 | locus YJL134W, strain LCB3, hits give low values 0.997 | locus YJL154C, strain vps35, hits give low values 0.997 | locus YJL164C, strain tpk1, hits give low values 1 | locus YJL166W, strain qcr8, hits give low values 1.01 | locus YJL168C, strain set2, hits give low values 0.981 | locus YJL187C, strain SWE1 (second series), hits give low values 0.985 | locus YJL187C, strain SWE1, hits give low values 1 | locus YJR043C, strain POL32, hits give low values 1.01
